PBM binding z-score data for 40 sequences are collected here from the supplement of paper PMC6555819.

This experiment concerns VDR:RXRa (NR concentration 270 nM, RXRa partner concentration 90 nM). Kind of experiment: PBM binding z-score (relative to random genomic background probes); higher = stronger binding; sequences stand for … in GC…GCGATTGACAGCGTAGAATGAAGG
The procedure:
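Protein-binding microarray (Agilent 4x180K custom design, double-stranded 60-nt probes: 5' GC cap, 34-nt variable region, 24-nt constant primer region; full probe sequence given). Purified or IVT nuclear receptor:RXRα heterodimers (3:1 NR:RXRα, mostly 270:90 nM) or homodimers were incubated for 1 h in PBS with 2% milk and no ligand, then detected with Alexa488 antibodies. Fluorescence from o1-orientation probes (~5 replicates averaged) was converted to z-scores against 500 random hg19 background probes. Variable regions are seed direct-repeat (DR0–DR5) sites, all their single-nucleotide variants and half-site ablations.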
CCCAGTAGGTTATGGGGCATTCAGGCAACGGTGA displayed a PBM binding z-score of 0.00537.

On to CCTAGCAGGACAGGGTCACTCAAGCATTTCGCTT, for which the PBM binding z-score was 2.9.

Sequence ACTGTTAGTTGACTTAGGGCAACCGATACGACGC came in with a PBM binding z-score of 0.59.

For the sequence CAAACTAGGTCACCGGAAGGTCCAAGTCCGCATG, the PBM binding z-score was found to be 3.1.

In the case of TCTAGATGGTCACGGAGGTCACACACGACGGGTA, the PBM binding z-score amounted to 6.25.

The sequence GCTTGTATATCAAGGTTAAGAAAGACTAAGCTAA came in with a PBM binding z-score of 0.325.

On to ATACCAAGGTGATCGTGAGATCGTTGATACTAAC, for which the PBM binding z-score was 0.19.

ATCTCTAGGTAAAAGTCCAGTGAATCCCGAGGAT: the PBM binding z-score came out at 0.00204.

On to CCTTACGGGTCACGAGGTTATCGCACGACGAGCG, for which the PBM binding z-score is 5.31.

ACTCGGAGGACAAAGATCAGAGCTACGCCAGTGA returned a PBM binding z-score of -0.289.

Take CCTACTGGGGCATAAGGTTACCATAAGCCAGCCC: the PBM binding z-score amounted to 0.27.

CCTACTGGGGCAAAGGTTACCATACTCAGTACGA came in with a PBM binding z-score of 1.86.

Consider GCTAGTAGTTGAAAGGGCAACCGAATGATTCTCG, for which the PBM binding z-score is 0.183.

The sequence GCTCGGTGGACAAGGTCAGAGCTTTGTCCGTAGA came in with a PBM binding z-score of 1.48.

GATACAGGGTCAGCTAGATGCCAGAGTATGGAAA: the PBM binding z-score turned out to be 2.58.

Regarding CCTACCGGGCCACGAAAGGTCATTGATTCAGTGA, the PBM binding z-score came to 4.1.

For TCTTGTAGATCAATGGAGGTTAAGAAAGTGCGCT, the PBM binding z-score was 1.38.

Turning to CCTTACGGGTCACTGACAGATTATAGCATTTGGA, the PBM binding z-score is 3.13.

TCTGCTAGTTCAGTTGGTCAGCTAACGAGCTGCC: the PBM binding z-score is -0.158.

AGAATGAGGTTACCAAAGATGAGGGAAACGCTTG: the PBM binding z-score was 1.03.

Sequence TCATACAGGTAATACAGGTGAAAGTCGGCATCTA came in with a PBM binding z-score of 1.24.

In turn, AGTAGCAGGCCAAGTTTGGGTCACTCAAACAAAG had a PBM binding z-score of 0.609.

CCTTACGGGTCACTGACGGGTTATAGCATTTGGA displayed a PBM binding z-score of 3.7.

Take CGTCCAAGGTTAGAGAGGTCAGTGAATGCCGAGT: the PBM binding z-score stood at 5.7.

As to GGAACGAGGGCAAAGTTGATAGTATCTGTCGACG, the PBM binding z-score was 1.21.

The sequence ATCGAAAGGACGACGAGGTGAGTATACACCGTTT had a PBM binding z-score of 0.0992.

Regarding AGAATGAGGTTAAGATCATGGAAACAGAATACAT, the PBM binding z-score was 1.28.

For the sequence TCATATAGGTAAACAGGTGAACGTCCGTAAGTTA, the PBM binding z-score amounted to 1.19.

As to AGTCAAAGTTCACTAGGTAACGTAAGATTCAGCT, the PBM binding z-score turned out to be 3.83.

ATCTCTAGGTAGAGATAGTTCAGTGAATGCAAAT: the PBM binding z-score was found to be 0.159.

ACTAGCAGGCCAAGTTTGGGTCACTCCAACAAAG: the PBM binding z-score turned out to be 0.642.

In the case of TAGCCTAGGTCATTAGGCCAGTATAGTACGCATC, the PBM binding z-score was 1.69.

For the sequence TCTATTTGTTGAAGGGCAACCGACGAGTCCGTTT, the PBM binding z-score came to 1.19.

The sequence ATCTAAAGGTCGAGGTGAGTATAGAGAAAGGGAA returned a PBM binding z-score of 3.08.

The sequence AATAAAGGGTCACTAGGCCAGAGTAGGTACGAAT showed a PBM binding z-score of 4.04.

The sequence ATCTCCAGGTAACCAAGTTCAGTGAATGCCGAAC returned a PBM binding z-score of 4.4.

As to ATCTCTAGGTAAAGATAGTACAGTGAATGCAAAT, the PBM binding z-score stood at 0.325.

Sequence CCTTACGGGTCACTCGAGGTTATAGCATCGGAGT had a PBM binding z-score of 5.11.

In turn, CCTTACGGGTCACTGACAAGTTATAGCATTTGGA returned a PBM binding z-score of 3.07.

TCTTGTAGATCAGCAAGTTAAGAAAGCTGGCCAA gave a PBM binding z-score of 0.28.
